HT1080 IDH1KD tx = HT-1080 IDH1 knockdown cell toxicity (counter line). HT-1080 IDH1 knockdown viability, ATP luminescence, 48 h. Potency, µM (titrated, usually from 46.1 µM), without a hit: at the highest dose activity, negative = toxicity, usual class: cytotoxic. 360,000 tested, 2% active. AID 686971;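 further: potency means the concentration at half of the fitted maximal effect; 0% = DMSO wells and -100% = cell-free medium wells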
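Viability of IDH1-knockdown HT-1080 fibrosarcoma cells was assessed by CellTiter-Glo after 48 h at 37 °C with titrated compound; concentration-effect curves were classified by fit quality and response size.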
ELG1 repair inh = ELG1-dependent DNA repair inhibition | HEK293T ELG1-luciferase reporter, luminescence, 16 h; DNA damage induced by 5-fluorouridine | Potency, µM (series often up to 46.1 µM), for inactives: at the top dose activity change, negative = inhibition, actives largely listed as inhibitors | 330,000 tested, 2.3% active | AID 504467; further: potency means the concentration at half of the fitted maximal effect; nearly all actives have a fitted effect of over 55% in size
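In this reporter screen, reduction of luminescence relative to DMSO vehicle indicated activity. Compounds and 5-fluorouridine were added together to 2,000 cells per well, incubated for 16 hr at 37 °C, then developed with ONE-Glo.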
TDP1 cell noCPT = qHTS for Inhibitors of human tyrosyl-DNA phosphodiesterase 1 (TDP1): qHTS in cells in absence of CPT; DT40 Tdp1-/- hTDP1 cells, no CPT, ATP luminescence, 48 h; Potency, µM (series often up to 46.2 µM), for inactives: at the highest dose activity change, negative = growth inhibition, most hits filed as inhibitors; 420,000 tested, 15% active; AID 686978, 2013; further: potency means the concentration at half of the fitted maximal effect; nearly all actives have a fitted effect of over 55% in size
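Chicken DT40 Tdp1-/- cells stably complemented with human TDP1 were seeded at 400 cells/well with DMSO in place of 20 nM camptothecin. After compound pinning, cells grew at least 48 hr at 37 °C; viability read by CellTiter-Glo luminescence.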
HT1080NT lethal = kills 2HG-producing HT-1080-NT fibrosarcoma cells | HT-1080-NT fibrosarcoma viability, CellTiter-Glo ATP luminescence, 48 h | Potency, µM (titrated, usually from 46.1 µM), for the others: at the top dose activity, negative = less viability, usual class: cytotoxic | 360,000 tested, 1.6% active;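 further: NT is the 2HG producing partner of a matched IDH1 knockdown line; potency means the concentration at half of the fitted maximal effect; 0% = DMSO-treated cells and -100% = media-only wells without cells; nearly all actives have a fitted effect of over 55% in size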
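Fibrosarcoma NT cells, 750 per well in 5% FBS RPMI, were exposed to compound for 48 hours. Viability: CellTiter-Glo luminescence.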
IL1B secr inh = inhibitors of inflammasome signaling (IL-1 beta secretion) | 360,000 tested, 4.7% active | activity change, % at 57.5 µM | THP-1 LPS/ATP IL-1B secretion, AlphaLISA, 16 h; active compounds read low; in the data active means activity change below about -50%; inconclusive means mostly about -30% to -49%
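Secreted IL-1B measured by AlphaLISA bead assay after 16 h compound exposure of THP-1 cells; compounds (final up to 57.5 uM) added 1 h before LPS (250 ng/mL) and ATP (1.25 mM) stimulation; lower signal means less secretion.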
TDP1 cell CPT = DT40-hTDP1 cell growth loss with CPT; chicken DT40 Tdp1-/-;hTDP1 cells + 20 nM CPT, ATP luminescence, 48 h; Potency, µM (doses to about 46.2 µM), for inactives: top-dose activity change, negative = growth inhibition, usual class: inhibitors; 420,000 tested, 12% active; further: potency means the concentration at half of the fitted maximal effect; nearly all actives have a fitted effect of over 55% in size
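Cell growth measured by CellTiter-Glo luminescence after a minimum 48 h, 37 C compound exposure with 20 nM CPT in Tdp1-knockout DT40 cells stably expressing hTDP1, seeded 400/well; qHTS titration format.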
Numbers without * were called inactive; ? = inconclusive; . = no result given; [ ] = another dose, or the depositor's remark. Shown are actives, neighbours in structure and some others; about 19% of the full set was active somewhere. Unless noted, the call rests on the fitted dose curve; in most records, active means well fitted curve in the direction sought with a large enough effect; inconclusive means small, poorly fitted or top-dose-only effect, or another doubt; inactive means no such curve, though single readings can be large; an effect the other way counts as inactive or inconclusive. Unless noted, on the % scale 0 is the no-effect control and ±100 the full control effect.

SMILES	HT1080 IDH1KD tx	ELG1 repair inh	TDP1 cell noCPT	HT1080NT lethal	IL1B secr inh	TDP1 cell CPT
CC1(C(=O)Nc2ccc3c(c2)OCCO3)CCN1C(=O)C/C=C/c1ccccc1 (stereo not drawn)	12%	.	?	23%	-6	29µM*
COCCn1c(SC2CCCCC2=O)nnc1-c1ccncc1 (stereo not drawn)	21%	16%	-14%	20%	13	-10%
CCc1ccc(C2CC3C(CN2S(=O)(=O)c2ccc(C)cc2)C(=O)CC(c2ccc(CC)cc2)N3S(=O)(=O)c2ccc(C)cc2)cc1 (stereo not drawn)	6%	.	-16%	12%	5	?
CC1(C(=O)NS(=O)(=O)c2cccc(F)c2)CCN1C(=O)CCC1CCCC1 (stereo not drawn)	0%	.	11%	15%	30	-4%
CN(C)C(=O)c1ccc(Nc2ncnc3sc4c(c23)CCCCC4)cc1	-25%	-7%	23µM*	?	-12	?
O=C(NNc1ccc(Cl)nn1)c1ccc(Cl)cc1	-4%	-1%	-10%	6%	-21	-17%
CC1CCN(C(=O)c2ccc3c(c2)N(Cc2ccccc2)C(=O)c2ccccc2S3(=O)=O)CC1	.	.	16µM*	.	.	?
Cc1nc2c(cc1N)nc(C)n2Cc1ccccc1	-2%	2%	-9%	-8%	-12	-11%
CC1=NN(C(=O)COc2ccccc2)C(O)(c2ccccc2)C1 (stereo not drawn)	6%	7%	?	10%	13	5.8µM*
CC(=O)NCCn1c(SCc2ccccc2F)nc2ccccc2c1=O	-13%	?	21µM*	-22%	8	16µM*
CCCCOc1ccc(S(=O)(=O)Nc2ccc(-c3ccc(N4CCCCC4)nn3)cc2)cc1	.	.	21µM*	.	.	15µM*
CNc1c(NS(=O)(=O)c2cc(Cl)ccc2OC)c(=O)oc2ccccc12	-4%	-24%	?	-14%	-5	-21%
Cc1ccc(S(=O)(=O)N2C[C@H]3C(=O)C[C@@H](c4cccc(Cl)c4)N(S(=O)(=O)c4ccc(C)cc4)[C@H]3C[C@H]2c2cccc(Cl)c2)cc1	0%	.	-28%	-1%	26	-9%
CCCn1c2ccccc2c2cnn(CC(=O)N3CCOCC3)c(=O)c21	-3%	-3%	?	0%	19	-20%
O=C1C=C(c2cccs2)C[C@H](c2ccccc2)[C@H]1n1nnc([N+](=O)[O-])n1	2.9µM*	-30%	2.9µM*	?	-57*	2.6µM*
Cc1cc(C(=O)OCC(=O)NC2CCS(=O)(=O)C2)c(C)n1-c1ccccc1 (stereo not drawn)	-4%	-23%	12µM*	-6%	-13	?
Cn1c(=O)n(C)c2cc(N3CCOCC3)c(NS(=O)(=O)c3ccc(C(C)(C)C)cc3)cc21	.	.	4.1µM*	.	.	7.3µM*
O=C(NCC1(c2ccccc2)CCCC1)c1ccco1	18%	-12%	15µM*	25%	-4	-65%
CCOC(=O)CN=C1CC(C)(C)CC2=C1Sc1ncnc(N(C)C)c1N2	?	?	23µM*	6%	28	13µM*
CCc1ccc(N(CC(=O)NCC2CCCO2)C(=O)CCC(=O)Nc2nccs2)cc1 (stereo not drawn)	3%	3%	-9%	5%	-1	7%
O=C(Nc1ccc2nc(C(F)(F)F)[nH]c2c1)[C@@H]1O[C@H](CO)[C@@H](O)[C@H]1O	14%	.	-7%	11%	-20	3%
O=C(COC(=O)/C=C/c1ccccc1[N+](=O)[O-])NC1CC1	1%	3%	21µM*	5%	11	?
Cc1ccccc1CSc1nc2cccnc2n1Cc1ccc(C(=O)NCCc2cccs2)cc1	.	.	16µM*	.	.	13µM*
O=C(c1cc(-c2ccncc2)nc2ccccc12)N1CCN(S(=O)(=O)/C=C/c2ccccc2)CC1	-3%	?	18µM*	-7%	?	?
CCOc1ccccc1/C=N/NC(=O)c1cccc(S(=O)(=O)N(CC)CC)c1	13%	?	-19%	6%	-1	16%
SMILES	HT1080 IDH1KD tx	ELG1 repair inh	TDP1 cell noCPT	HT1080NT lethal	IL1B secr inh	TDP1 cell CPT
CC(=O)c1ccc(N2CCN(C(=O)CCS(=O)(=O)c3ccc4c(c3)CCN4C(C)=O)CC2)cc1	-1%	?	?	1%	3	21µM*
O=C([C@@H]1CC=C[C@@H]2CCN(C3CC3)C(=O)[C@@H]21)N1CCOCC1	.	.	-17%	.	.	?
O=C(O)c1cc(S(=O)(=O)Nc2ccc3cn[nH]c3c2)ccc1Cl	2%	11%	2%	-2%	12	2%
CCCc1cnc2c(c1SCC(=O)Nc1c(C)cc(C)cc1C)c(=O)n(C)c(=O)n2C	.	.	-5%	.	.	4%
COc1ccc(NC(=O)Nc2nnc(C(C)C)s2)cc1	-12%	?	?	-3%	-20	-20%
C/C(N)=C(/C#N)C(=O)CSc1nn(-c2ccc(Cl)cc2)c(=S)s1	-10%	?	?	-1%	30	?
COc1ccc(N2C[C@H](CSC)[C@@H](CC(=O)Nc3ccccc3)C2=O)cc1	6%	.	?	-3%	48	-17%
C=CCn1c(=O)c2ccccc2n2c(SCC(=O)O)nnc12	-3%	4%	4%	10%	7	4%
CCC(=O)N1CCN(c2ccc(OC)cc2[N+](=O)[O-])CC1	-19%	-1%	-19%	4%[9.24 µM]	-13	-6%
COc1cc(SC)ccc1C(=O)NCc1ccc(C)cc1	?	?	?	4%	-13	16µM*
CCOC(=O)C1=C(OCc2ccc(Cl)cc2)C2C=C(C)C=CC2N=C1 (stereo not drawn)	-3%	16µM*	-21%	-13%	5	-12%
CC1CCCC(NC(=O)c2ccc3c(=O)n(CC4CCCO4)c(=O)[nH]c3c2)C1C (stereo not drawn)	-2%	?	18µM*	-5%	-25	?
COc1cc2c(C(=O)Nc3ccc4c(c3)OCO4)cn(CC(C)C)c(=O)c2cc1OC	.	9.2µM*	.	.	.	.
O=C(CNC(=O)c1ccccc1Br)N/N=C\c1cc([N+](=O)[O-])cc(Br)c1O	-8%	-11%	8%	-17%	-5	16%
COCCCNC(=O)CC(c1cc(OC)c(OC)c(OC)c1)N1Cc2ccccc2C1=O (stereo not drawn)	.	.	7%	.	.	0%
Nc1ccn(C2OC(COP(=O)(O)O)C(O)C2O)c(=O)n1 (stereo not drawn)	-17%	.	1.2µM*	-3%	27	0.65µM*
CCc1nc2ccc(C(=O)NCCCn3ccnc3)cn2c1N(C)Cc1nccs1	11%	.	0%	17%	25	-2%
COc1cccc(C(=O)Nc2ccc(-c3nc4ccccc4o3)c(O)c2)c1	?	?	16µM*	?	-5	18µM*
